Laboratory results published in PubChem BioAssay AID651820 (National Center for Advancing Translational Sciences (NCATS), 2012).
Hit rate of the full screen: of about 340,000 compounds, about 12,000 (3.5%) were called active. Inconclusive results (about 18%) are left out. Calls come from the whole dose curve; as a rule, active = well fitted inhibition curve with a large enough effect; inconclusive = small, poorly fitted or top-dose-only effect, or another doubt; inactive = no such curve, though single readings can be large or run the other way. What follows is part of a selection rich in actives, with near analogues and random picks from the rest.

Assay: qHTS Assay for Inhibitors of Hepatitis C Virus (HCV)
Conditions: Huh7.5.1 HCVcc-Cre infection, luciferase reporter, 44 h; series mostly up to 41.8 µM; activity change, negative = inhibition: at the top concentration
Description: Hepatitis C virus (HCV) infects about 200 million people in the world. Many infected people progress to chronic liver disease including cirrhosis with a risk of developing liver cancer. To date, there is no effective vaccine for hepatitis C. Current therapy based on interferon is only effective in about half of the patients and is associated with significant adverse effects. The fraction of people with HCV who can complete a successful treatment is estimated to be no more than 10 percent. Recent development of direct-acting antivirals against HCV, such as protease and polymerase inhibitors, is promising but still requires combination with peginterferon and ribavirin for maximal efficacy. In addition, these agents are associated with high rate of resistance and many have significant side effects. Due to the lack of a culture system for infectious HCV, the search for new HCV drugs has been greatly hampered. […] High-throughput screening (HTS) with an infectious HCV system would cover the complete spectrum of potentially druggable targets in all stages of HCV lifecycle, and would have more biological relevance than other cell-based assays. Moreover, targeting several key processes in the viral life cycle may not only increase antiviral efficacy; more importantly, it may also reduce the capacity of the virus to develop resistance to the compound. The goal of this project is to identify novel HCV inhibitors as new therapies for hepatitis C, using a highly sensitive and specific assay platform which is based on a HCV infectious cell culture system established in the laboratory and adapted for high-throughput HCV drug screen. NIH Chemical Genomics Center [NCGC] NIH Molecular Libraries Probe Centers Network [MLPCN] MLPCN Grant: MH095511 Assay Submitter (PI): Jake Liang, NIDDK
The assay will start with plating 1,000 cells/well in 3 µL volume and culture for 4 h. Then 23 nL of compounds from the library collection will be added to each well, followed by adding 2.5 µL of HCVcc-Cre virus (~ 0.5 moi) and further cultured for 44 h before the luciferase assay. A volume of 4.5 µL luciferase substrates will be added to each well and the plates will be incubated at room temperature for 15 min. and then read for 15 sec. for the luciferase activity
% is set by controls: 0 for no effect and ±100 for the full control effect.

Compound | Potency | activity change, negative = inhibition
CN(CC(=O)Nc1ccc(Cl)c(C(F)(F)F)c1)C(=O)CCC(=O)c1ccccc1 | 11.2 µM (active) | –
CCc1nnc(NC(=O)c2cc(S(=O)(=O)N3CCCCC3)ccc2C)s1 | – | 9.73% (inactive)
CCOC(=O)C1(Cc2cccc(OC)c2)CCN(C(C)CC(C)(C)O)CC1 (stereo not given) | – | -11% (inactive)
Cc1nc(NC(=O)CN(C)S(=O)(=O)c2ccc(Cl)cc2)sc1C | – | -3.57% (inactive)
COc1ccc2[nH]c3c(c2c1)CCN[C@H]3C | – | -6.42% (inactive)
COc1cc(Nc2nc3ccc(Cl)cc3n3cnnc23)cc(OC)c1OC | – | 0.274% (inactive)
COc1ccc(/C=C2/CCCc3ccccc3C2=O)cc1 | – | -7.8% (inactive)
CC(=O)NC(CC(=O)Nc1ccc(S(=O)(=O)N2CCOCC2)cc1)c1ccccc1 (stereo not given) | – | -6.34% (inactive)
Cn1c(-c2ccc(F)cc2)cc2onc(-c3ccccc3Cl)c2c1=O | – | 15.1% (inactive)
CCN(CC(=O)Nc1cc(Cl)ccc1C)C(=O)CN1C(=O)NC2(CCCC2)C1=O | – | 14% (inactive)
COc1ccccc1-n1nnnc1SCC(=O)NC(=O)Cc1ccccc1 | – | 3.1% (inactive)
CC1CC(C)(C)CC2(C1)NC(=O)N(CC(=O)Nc1nccs1)C2=O (stereo not given) | – | 21.6% (inactive)
COc1ccc(CNCCc2ccc3c(c2)OCO3)c(OC)c1OC | – | 13.6% (inactive)
COc1ccc(C(=NN)c2ccc(OC)cc2)cc1 | – | 1.54% (inactive)
COc1ccccc1C(=O)Nc1ccc(OCC(=O)N2CCCCC2)cc1 | – | 9.06% (inactive)
Cc1sc2ncnc(N3CCC(C(=O)Nc4ccc(F)cc4Cl)CC3)c2c1C | 11.2 µM (active) | –
COc1ccc2nc(NC(=O)NC3CCCCC3)sc2c1 | – | -5.76% (inactive)
CCOC(=O)N1CCN(C(=O)COC(=O)c2cccc(S(C)(=O)=O)c2)CC1 | – | -10.6% (inactive)
COc1cc2ccccc2cc1C(=O)N(CCN(C)C)c1nc2c(F)cccc2s1 | 14.1 µM (active) | –
CC(=O)N1c2ccc(S(=O)(=O)N3CCCC(C(=O)Nc4cccc(Cl)c4)C3)cc2CC1C (stereo not given) | 5.62 µM (active) | –
COC(=O)c1ccc(C(=O)OC)c(NC(=S)N2CCN(c3cc(Cl)ccc3C)CC2)c1 | – | 13.7% (inactive)
CN1CCC(N(C)C(=O)c2ccc(Cl)c(S(=O)(=O)Nc3ccc(Cl)cc3)c2)CC1 | – | 7.94% (inactive)
Cc1ccc(C)c(NC(=O)C2Cc3ccccc3CN2C(=O)OCc2ccccc2)c1 (stereo not given) | 10 µM (active) | –
CCSc1nnc(NC(=O)c2ccc(C)cc2)s1 | – | 13.7% (inactive)
COc1ccc(CCC(=O)Nc2ccc(Cl)c(S(=O)(=O)N3CCOCC3)c2)cc1OC | 11.2 µM (active) | –

Compound | Potency | activity change, negative = inhibition
COc1ccc(CCC(=O)N2CCN(S(=O)(=O)c3ccc(OC)cc3)CC2)cc1 | – | -8.57% (inactive)
Cc1cc(C(=O)COc2ccc(Br)cc2F)c(C)n1C1CC1 | 22.4 µM (active) | –
O=C(Cc1ccccc1)NNC(=O)C1CCN(c2ncccn2)CC1 | – | -20.5% (inactive)
CC(=O)c1sc(NC(=O)CCCOc2ccccc2C)nc1C | – | -14.9% (inactive)
O=c1[nH]c2c(c(=O)n1-c1ccccc1)CCO2 | – | 25.9% (inactive)
CCOC(=O)CSc1nc2c(sc(=S)n2CCc2ccccc2)c(=O)n1Cc1ccco1 | 14.1 µM (active) | –
COC(=O)c1ccc(CNC(=O)Cn2cc(C)c(=O)[nH]c2=O)cc1 | – | 9.79% (inactive)
CC(=O)Nc1ccc(NC(=O)COC(=O)c2ccccc2C(=O)c2ccccc2)cc1 | – | 5.01% (inactive)
CC(C)c1cc(C(=O)O)n[nH]1 | – | 13.7% (inactive)
CCNCCC(=O)N1c2ccccc2Sc2ccc(NC(=O)OCC)cc21 | 12.6 µM (active) | –
COc1cccc(-c2nc3cc(C)ccc3o2)c1 | – | 15.5% (inactive)
COc1ccc2[nH]c(=S)cc(C)c2c1 | – | 13.3% (inactive)
Cc1cccc(C(=O)OCC(=O)Nc2sc3c(c2C#N)CCC3)c1 | – | 8.66% (inactive)
CCOc1cc(/C=C(\C#N)c2nc(-c3cccs3)c(NC(C)=O)s2)ccc1O | 0.891 µM (active) | –
O=C(CCC(=O)c1ccccc1)NCc1cccc(C(F)(F)F)c1 | – | -0.719% (inactive)
Cc1ccccc1-n1c(SCC(=O)NCc2cccs2)nnc1-c1ccncc1 | – | -5.89% (inactive)
Cc1ccc(C)c(NC(=O)CN(C)C(=O)COc2ccc3ccccc3c2)c1 | – | 4.35% (inactive)
O=C(COc1ccccc1Cl)N1N=C(c2cccs2)CC1c1ccco1 (stereo not given) | – | -14.1% (inactive)
COc1ccccc1OCc1ccc(C(=O)N2CCN(C)CC2)o1 | – | 10.2% (inactive)
Cc1ccc2c(c1)C1CN(C)CCC1N2C(=O)c1ccccc1NS(=O)(=O)c1ccc(F)cc1C (stereo not given) | – | 6.03% (inactive)
COc1ccc(Cl)cc1C(=O)NCC#N | – | -16% (inactive)
COc1ccc(CNC(=O)COC(=O)c2ccc(C)c(S(=O)(=O)N3CCOCC3)c2)cc1OC | – | -3.02% (inactive)
CC1CCCC(C)N1C(=O)COC(=O)COc1ccccc1C#N (stereo not given) | – | 0.641% (inactive)
CC1CN(C(=O)c2ccc([N+](=O)[O-])s2)CC(C)O1 (stereo not given) | – | 26.4% (inactive)
O=C(COC(=O)c1ccc(F)cc1)Nc1nc2ccc([N+](=O)[O-])cc2s1 | – | -29.2% (inactive)
